Source: the supplement of paper PMC3334620
Whole data set: some 33,000 sequences, median “E-score (-0.5 to 0.5)” near -0.041, cut for the highest 2% near 0.37. The sample holds the highest values, similar sequences and a random draw of the others, so the mix is not that of the screen.

These sequences were tested against T1, Ecm22 (UniProt Q05958) (assay: PBM E-score (8-mer binding enrichment) (E-score (-0.5 to 0.5)); higher = stronger / more preferred TF binding). Conditions: protein concentration: 200 nM; construct: GST-full length.
T1 sequence: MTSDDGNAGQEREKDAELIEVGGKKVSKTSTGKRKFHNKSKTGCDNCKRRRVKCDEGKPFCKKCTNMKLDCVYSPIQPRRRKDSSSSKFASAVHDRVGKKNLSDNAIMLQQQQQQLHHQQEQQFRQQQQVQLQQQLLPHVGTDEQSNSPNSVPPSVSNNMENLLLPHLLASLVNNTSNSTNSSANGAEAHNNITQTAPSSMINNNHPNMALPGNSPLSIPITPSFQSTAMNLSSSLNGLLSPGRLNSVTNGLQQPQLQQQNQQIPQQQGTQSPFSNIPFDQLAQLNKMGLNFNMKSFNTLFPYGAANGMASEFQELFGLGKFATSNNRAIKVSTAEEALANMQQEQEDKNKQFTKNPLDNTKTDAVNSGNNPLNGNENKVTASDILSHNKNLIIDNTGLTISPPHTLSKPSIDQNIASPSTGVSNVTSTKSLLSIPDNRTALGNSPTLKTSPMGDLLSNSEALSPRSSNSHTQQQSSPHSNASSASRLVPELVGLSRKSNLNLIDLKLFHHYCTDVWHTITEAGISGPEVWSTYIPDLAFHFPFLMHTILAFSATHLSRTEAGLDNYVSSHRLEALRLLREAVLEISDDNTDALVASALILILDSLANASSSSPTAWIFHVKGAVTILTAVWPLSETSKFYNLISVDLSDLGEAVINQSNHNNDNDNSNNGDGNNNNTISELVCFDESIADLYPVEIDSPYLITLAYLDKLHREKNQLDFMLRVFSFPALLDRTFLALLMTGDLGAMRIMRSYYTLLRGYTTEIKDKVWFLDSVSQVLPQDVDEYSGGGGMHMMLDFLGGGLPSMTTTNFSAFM
How it was run: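 PURExpress in vitro transcription/translation supplied GST-tagged yeast transcription factors, either full-length or DNA-binding domain. Applied at about 100-200 nM to universal all-10-mer Agilent arrays double-stranded by primer extension, the bound protein was detected with fluorescent anti-GST. E-scores, modified Wilcoxon-Mann-Whitney statistics, were given by the Universal PBM Analysis Suite to ungapped eight-base words pooled with their reverse complements after masliner normalisation.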

Sequence | PBM E-score
CACGATGC | 0.136
ACGACCTC | 0.337
CATAAACC | -0.0464
GGTTTATA | 0.152
AGTAAACA | 0.0411
CGGCGACG | 0.0233
CCAACGAA | 0.0596
ACATTCGA | 0.0496
GAGCGGGC | -0.0404
TCGGATAA | 0.372
TAAAGCGA | 0.213
CGTACAAG | 0.416
ATACGGCA | 0.404
AAATTGAA | -0.166
AGGACGGG | -0.147
CTGTCCCA | -0.11
ACCTCGTG | 0.251
AAACGGCC | 0.29
CGTAAAAC | 0.367
AAACGGTC | 0.293
ATGTACGC | 0.112
CTCCTCTC | -0.0778

Sequence | PBM E-score
CCGTTCCC | 0.464
AGTAGGCC | 0.00266
CATTACGA | 0.289
GATACGAC | 0.464
CCCGTAAA | 0.32
CCCGTTCG | 0.196
AATACCGG | -0.042
CCCCGAAC | -0.0375
ACCGTTCC | 0.434
AAACGAGG | 0.476
AATGTACG | 0.331
GAGGCTCA | -0.237
ACGTACCG | 0.301
CACGAAAC | 0.147
GACTTAGC | -0.147
TTATAGAA | -0.0153
TACGTAGA | 0.133
CCGTCTTA | -0.174
ACGAGACT | 0.348
AACGATTA | 0.382
CGTTCGTA | 0.461
CCCGTAGA | -0.00351

Sequence | PBM E-score
AACTGCAT | -0.00243
ATCGCTCC | 0.185
TCGAGCCA | -0.126
GGGGACTA | -0.242
GGTACAAA | -0.0856
ACTACGGC | -0.0479
AAACTGTT | -0.124
ACGATCGT | 0.43
AATGTGCT | 0.00418
CCACGAGA | -0.117
GGTGTGAC | -0.177
AGACGAAC | 0.295
CCGAACGG | 0.222
TATTACGA | 0.389
ATAGTACA | 0.151
ACGACGTA | 0.414
CATCCCCC | -0.207
AGAGGGGG | -0.0644
ATAACGAC | 0.203
AACCCGGC | 0.11
GCTTCCGA | 0.0694
ACGACCAA | 0.371

Sequence | PBM E-score
GTCGCTTA | 0.37
CGTACGAC | 0.444
AAGGAACC | 0.0815
AACCCTTG | -0.0616
GCCGTGCA | -0.305
CGTATACA | 0.46
ATACGGCC | 0.388
CGGGTACC | -0.134
CGACCGCC | 0.137
CATATAAG | 0.0284
ACCCATTC | -0.0208
ACGACCCT | 0.331
AGTCGTCG | 0.01
CCGGCCGA | -0.113
TCCTGAAA | -0.00548
CACGATTC | 0.244
CACTGCTG | -0.147
ACTTTGTG | 0.118
ATTACTTC | -0.0783
CGGCCGTA | 0.34
